Only some compounds are listed: those with a hit (about 7.9% of all), similar ones and a draw of the others.
Cav32 inh = Cav3.2 calcium influx blockers – cell-based, Fluo-4 calcium fluorescence, FDSS, MLSMR library, primary screen; Cav3.2-expressing cells; hits give low values; B-score at 10 µM; actives 4% (n = 100,000); AID 449739, 2010;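 active = single-dose well whose peak fluorescence ratio is a statistical outlier from its plate by either plate-standardised score or position-corrected B-score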
Her2 expr inh = inhibitors of Her2 protein expression, primary screen, SKBR-3 cells, AlphaScreen, 66K library; Receptor tyrosine-protein kinase erbB-2 (Homo sapiens), P04626; SKBR-3 HER2 protein level, 18-24 h; hits give low values; HER2 level % of control, % at 10 µM; actives 0.69% (n = 65,000);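 active = HER2 level under 5% of the carrier-only control; inconclusive = no clear call, values can overlap the other calls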;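 note: lower value means stronger loss of Her2 protein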
M1 antag = antagonists of rat M1 muscarinic receptor | CHO-M1 cells, Fluo-4 calcium, ACh EC80 antagonist mode; hits give low values | Muscarinic acetylcholine receptor M1 (Rattus norvegicus), P08482 | actives 3.4% (n = 64,000) | B-score at 10 µM | AID 628, 2007;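 active = calcium fluorescence response, raw or row-and-column corrected B-score, differing from the plate sample mean either way at a set confidence level, mostly lower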
M1 agonist = M1 muscarinic receptor agonists, primary screen, CHO-M1 cells, Fluo-4 calcium, agonist mode. Muscarinic acetylcholine receptor M1. Fluo-4 calcium fluorescence; hits give high values. B-score at 10 µM. actives 3% (n = 64,000). AID 626, 2007;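 active = fluorescence rise, raw or as B-score row- and column-corrected plate score, outside the 99.7% band of its plate's samples, either direction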
PLAP activator = PLAP enzyme activators, biochemical, luminescence, HTS. purified PLAP enzyme, luminescent substrate read-out; hits give high values. activation fold at 20 µM. AID 696, 2007. actives 1.2% (n = 96,000); in the data active = activation fold above about 2
M1 agonist conf = rat M1 muscarinic receptor agonists, confirmation, CHO-M1 cells, Fluo-4 calcium, duplicate retest | actives 19% (n = 1,700) | Fluo-4 calcium fluorescence, agonist mode; actives lie on both sides | fluorescence change (max-min) at 10 µM | shares compounds with M1 agonist;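 active = fluorescence change differs from the solvent-only DMSO control mean at a set confidence level in both duplicate runs; inconclusive = differs from solvent-only control mean in just one of two runs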;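 note: an EC20 dose of acetylcholine follows compound addition during the same imaging run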
M4 agonist ctr = agonist activity at rat M4 receptor, confirmation, counter-screen for M1 allosteric modulator project, cell-based, agonist mode; shares compounds with M1 agonist; fluorescence change (max-min) at 10 µM; AID 1741, 2009; actives 9% (n = 1,700); CHO M4/Gqi5 cells, Fluo-4 calcium fluorescence; actives lie on both sides;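 active = fluorescence change differing from the plate's solvent-only control wells at 99.7% confidence in both duplicates, whether higher or lower; inconclusive = differs from solvent controls in only one of two duplicates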
Numbers stand for hits; - = inactive; ? = inconclusive; . = no result given.

SMILES | Cav32 inh | Her2 expr inh | M1 antag | M1 agonist | PLAP activator | M1 agonist conf | M4 agonist ctr
CCCCC(=O)Nc1ccc(C(=O)NCc2ccncc2)cc1 | - | - | - | 19 | - | ? | -
COC(=O)c1ccc(CC(=O)c2ccc(O)cc2O)o1 | - | - | - | 20.1 | - | - | -
N#Cc1ccc(COc2ccc(CCO)cc2-n2nc3ccccc3n2)cc1 | - | - | - | 5.5 | - | - | -
CCOC(=O)c1[nH]c2c(c1C)C(=O)CC(c1ccc(OC)c(OC)c1)C2 (centres undefined) | - | - | - | - | - | . | .
CCC1CCCCN1C(=O)CSc1nnc(-c2cccc(Cl)c2)o1 (centres undefined) | - | - | - | 2.5 | - | - | -
CCc1ccc(S(=O)(=O)NCc2cn3ccsc3n2)s1 | - | - | - | 3.3 | - | - | -
Cc1cc(N2CCN(S(=O)(=O)c3ccc(Cl)cc3)CC2)c2ccccc2n1 | - | - | -7.4 | 5.2 | - | - | -
COc1cc(C2CC(=O)c3c([nH]c(C(=O)OCCOC(C)C)c3C)C2)cc(OC)c1OC (centres undefined) | -4.7 | - | - | 3.2 | - | -33 | -
COc1ccc(CCNC(=O)C(=O)NCc2ccc(C)cc2)cc1OC | - | . | . | . | - | . | .
CC(=O)Nc1nc(C)c(-c2csc(Nc3ccc(O)cc3)n2)s1 | - | - | -2 | 6.4 | - | - | ?
CC(N=c1ccccn1C(=O)Nc1ccc(F)cc1)c1ccco1 (centres undefined) | - | - | - | - | - | . | .
CN1C(C(=O)NCc2cccc(C(F)(F)F)c2)CC2Cn3c(nc4cc(Cl)c(Cl)cc43)C21 (centres undefined) | - | . | . | . | . | . | .
Cc1ccc2nc(-c3cccc(NC(=O)c4ccco4)c3)[nH]c2c1 | - | - | - | 7 | - | - | -
CC1(C)Cc2nc3oc4c(N(CCO)Cc5ccccc5)ncnc4c3cc2CO1 | - | - | - | 8.1 | - | - | -
COCCCNc1c2c3c(cccc3[nH]c1=O)C(=O)c1ccccc1-2 | -12 | . | -13 | 466 | - | 3166 | 2818
CCn1c(-c2ccc3ncccc3c2)n[nH]c1=S | - | . | . | . | - | . | .
CC1(C)CC(=O)c2cc(C(=O)O)c(=O)n(-c3ccccc3)c2C1 | - | . | . | . | - | . | .
COc1ccc(NC(=O)c2oc3ccc(S(=O)(=O)N4CCC5(CC4)OCCO5)cc3c2C)cc1 | - | - | - | 13.2 | - | ? | -
CC(=O)C1=C(C)OC(N)=C(C#N)C1c1cc2cc(C)c(C)cc2nc1Cl (centres undefined) | . | . | . | . | - | . | .
Cc1ccc(NC(=O)COC(=O)CCc2c[nH]c(=O)[nH]2)cc1 | . | - | - | 7.3 | - | - | -
CCCCOc1ccc(-c2nnc(-c3ccncc3)o2)cc1 | - | - | - | 2.7 | - | - | ?
CCOC(=O)N1CCN(C(=O)CS(=O)(=O)Cc2nc(-c3ccccc3C)oc2C)CC1 | - | - | - | - | . | . | .
O=C(c1ccccc1)N(Cc1ccc2c(c1)OCO2)Cc1nc2ccccc2c(=O)[nH]1 | - | - | - | 2.67 | - | ? | -
COCCCNS(=O)(=O)c1ccc2c3c(cccc13)C(=O)S2 | - | - | - | - | . | . | .
Cc1cnc(NC(=O)c2cc3c(C)nn(-c4ccccc4)c3s2)s1 | - | . | . | . | - | . | .
CN(C)c1oc(-c2ccccc2F)nc1C#N | - | - | - | 8.3 | - | - | -
CCc1ccc(NS(=O)(=O)c2cccs2)cc1 | - | - | - | - | - | . | .
CNc1ccccc1-n1ccc(-c2ccccc2)n1 | - | - | - | 3.6 | - | - | -
COc1ccc2c3c(cccc13)N(C)N=C2C | . | . | . | . | - | . | .
CN(c1ccccc1)C(c1ccc(F)cc1)c1nnnn1CC1CCCO1 (centres undefined) | - | - | - | - | - | . | .
